Measured values taken from PMC4336329 (PLoS ONE, 2015).
Out of some 310,000 compounds screened, about 14,000 (4.5%) showed an effect of 50% or more. Effects have a minus sign here. The sample as a whole holds a higher share of strong results than the screen did.

molecular target: human ether-à-go-go-related gene (hERG) potassium channel (human, UniProt Q12809); experiment: primary screen, population patch clamp on CHO cells stably expressing hERG; higher = less effect of the substance
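Further: peak tail current of the secondary pulse compared with the same well before compound.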

human ether-à-go-go-related gene (hERG) potassium channel, sequence (Q12809 whole entry, looked up): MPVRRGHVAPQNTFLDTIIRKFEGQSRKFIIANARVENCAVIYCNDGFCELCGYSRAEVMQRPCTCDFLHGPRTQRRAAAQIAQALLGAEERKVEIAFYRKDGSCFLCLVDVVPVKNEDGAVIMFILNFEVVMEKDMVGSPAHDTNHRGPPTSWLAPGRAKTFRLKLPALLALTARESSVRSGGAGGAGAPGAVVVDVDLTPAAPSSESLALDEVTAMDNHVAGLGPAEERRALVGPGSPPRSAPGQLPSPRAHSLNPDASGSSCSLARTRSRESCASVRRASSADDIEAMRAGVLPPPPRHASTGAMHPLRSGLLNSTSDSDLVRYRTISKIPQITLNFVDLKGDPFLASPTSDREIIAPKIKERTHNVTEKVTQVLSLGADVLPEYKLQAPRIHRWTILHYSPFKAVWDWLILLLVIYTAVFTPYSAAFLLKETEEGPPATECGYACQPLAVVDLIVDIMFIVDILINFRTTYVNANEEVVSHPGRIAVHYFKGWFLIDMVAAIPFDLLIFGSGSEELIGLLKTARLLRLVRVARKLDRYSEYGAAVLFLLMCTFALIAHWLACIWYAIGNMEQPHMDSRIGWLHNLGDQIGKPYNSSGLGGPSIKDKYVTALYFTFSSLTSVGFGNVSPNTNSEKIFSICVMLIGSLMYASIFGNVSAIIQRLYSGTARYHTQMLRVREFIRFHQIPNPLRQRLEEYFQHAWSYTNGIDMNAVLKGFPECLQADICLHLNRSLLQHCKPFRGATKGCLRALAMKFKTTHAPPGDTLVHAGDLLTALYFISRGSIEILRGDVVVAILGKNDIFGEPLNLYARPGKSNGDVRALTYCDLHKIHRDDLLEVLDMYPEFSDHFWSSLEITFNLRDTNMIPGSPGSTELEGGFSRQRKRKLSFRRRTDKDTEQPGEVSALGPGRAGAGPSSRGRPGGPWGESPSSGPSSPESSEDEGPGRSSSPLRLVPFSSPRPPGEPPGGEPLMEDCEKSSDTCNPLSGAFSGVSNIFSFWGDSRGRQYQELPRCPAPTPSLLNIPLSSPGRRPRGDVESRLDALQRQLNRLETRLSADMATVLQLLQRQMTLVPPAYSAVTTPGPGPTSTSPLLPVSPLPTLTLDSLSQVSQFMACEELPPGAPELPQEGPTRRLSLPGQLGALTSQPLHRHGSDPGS

Row | SMILES | hERG current change (%, negative = inhibition) at 10uM [%]
1 | CCOC(=O)Nc1ccc2c(c1)OCO2 | 26.2
2 | CN(Cc1ccco1)C(=O)c1ccc(OC2CCN(Cc3ccccn3)CC2)cc1 | -6.63
3 | Cc1ccc(CN2CC(C(=O)NCCC3=CCCCC3)CC2=O)cc1 (stereo not shown) | -19.6
4 | COc1ccc(C(CC(=O)N2CCC3(CC2)OCCO3)NS(=O)(=O)c2ccc(F)cc2)cc1 (stereo not shown) | -2.22
5 | CC(=O)c1ccc(OCC(=O)N2CCCC(N3CCN(c4ccccc4C)CC3)C2)cc1 (stereo not shown) | -75.2
6 | c1ccc(-n2cc(CNCCc3cscn3)c(-c3ccc4c(c3)OCO4)n2)cc1 | -65.4
7 | CCCn1c(SCC(=O)NC2CCCCC2)nnc1-c1ccncc1 | 4.24
8 | CS(=O)(=O)N(CC(=O)NCc1cccnc1)Cc1ccc(Cl)cc1 | -30.1
9 | Brc1ccc(CN2C3=NCCCN3c3ccccc32)cc1.Cl | -74.2
10 | Cc1cc(C(=O)N2CCN(c3ccc([N+](=O)[O-])cc3)CC2)no1 | -70.6
11 | O=C1C=C(Nc2ccc(O)cc2)C(=O)c2ccccc21 | 4.35
12 | CC(=O)Nc1ccc(N/C(N)=N/c2nc(C)cc(C)n2)cc1 | 14
13 | CCOc1cc(/C=N/n2c(COc3ccccc3)n[nH]c2=S)ccc1O | 24.4
14 | Cc1ccc(CSCC(=O)N(C)CC(=O)Nc2c(Cl)cccc2Cl)cc1 | -9.07
15 | CC(=O)NCCn1c(SCC(=O)c2ccc(Cl)cc2)nc2ccccc2c1=O | -4.33
16 | Cc1ccc(C)c(N2CCN(C(=O)CCNC(=O)Cn3ccc4ccccc4c3=O)CC2)c1 | -3.39
17 | CC(C)C(NS(=O)(=O)c1ccc2c(c1)oc(=O)n2C)C(=O)N1CCN(C2CCCCC2)CC1 (stereo not shown) | 2.88
18 | Cc1cnc(NC(=O)CSC(=S)N2CCOCC2)s1 | 15.4
19 | CCc1ccc(S(=O)(=O)NCCc2cn3ccccc3n2)s1 | -29.5
20 | Cc1ccc(/C=N/NC(=O)CSc2nnc(-c3ccccc3)n2-c2ccc(Cl)cc2)o1 | -21.8
21 | O=C(Nc1nccs1)c1cccc(NC(=O)C(F)(F)F)c1 | -5.07
22 | CCC(=O)NC(c1cccs1)c1cc([N+](=O)[O-])c2cccnc2c1O (stereo not shown) | 15
23 | COc1ccc(-c2nnc(SCC(=O)NCc3cccs3)n2CC(C)C)cc1 | -15.2
24 | C/C(=N\NC(=O)Cn1cc([N+](=O)[O-])cn1)c1ccc(O)cc1 | -5.56

Row | SMILES | hERG current change (%, negative = inhibition) at 10uM [%]
25 | COc1ccc(N2CCN(CCNC(=O)Nc3cc(Cl)ccc3OC)CC2)cc1 | 3.23
26 | Cc1ccc(C)c(N2CCN(C(=O)c3ccc4nsnc4c3)CC2)c1 | -1.44
27 | CCC1CCCCN1CCCn1c(=S)[nH]c2ccccc2c1=O (stereo not shown) | -56.2
28 | Cc1cccc(OCC(O)CN2CCN(S(=O)(=O)c3ccc(C)cc3C)CC2)c1 (stereo not shown) | -17.5
29 | O=C1c2cccc3cccc(c23)C(=O)N1CCN1CCN(CC(O)COc2ccccc2)CC1 (stereo not shown) | -60
30 | Cc1ccc(NC(=O)N2C(=O)C3(OCCO3)c3ccccc32)cc1 | 18.2
31 | CCOC(=O)N1CCC(NS(=O)(=O)c2ccc(C#N)cc2)CC1 | -2.64
32 | O=C(CN1CCN(S(=O)(=O)c2ccccc2F)CC1)Nc1ccccc1C(=O)c1ccccc1 | -22.8
33 | CCOC(=O)c1oc2ccccc2c1CN1CCN(c2ccccc2)CC1.Cl | -26.6
34 | CCC(c1nnnn1Cc1ccco1)N(Cc1cc2cc(OC)ccc2[nH]c1=O)C1CCCCC1 (stereo not shown) | -6.37
35 | NC(=O)C[n+]1cccc(C(N)=O)c1.[Cl-] | 12.8
36 | Cl.O=C(COc1ccc(Cl)cc1)N(c1ccccc1Cl)C1CN2CCC1CC2 (stereo not shown) | -50.5
37 | Cc1c(Nc2nc(C(F)(F)F)nc3ccccc23)c(=O)n(-c2ccccc2)n1C | -1.37
38 | COc1ccc(-c2[nH]ncc2/C=N/NC(=O)c2cccc([N+](=O)[O-])c2)cc1OC | -62.1
39 | O=C(NCc1ccncc1)c1cc(S(=O)(=O)N2CCOCC2)c(Cl)cc1Cl | -13.3
40 | COc1ccc(CN2CCCCC2c2cccnc2)cc1C (stereo not shown) | 0.438
41 | CNCc1c(OCc2ccc(F)cc2)ccc2ccccc12.Cl | -49.1
42 | CCN(CC)C(=O)c1cc2c(=O)c3cc(Cl)ccc3oc2nc1C | -66.1
43 | CSc1ccc(CNC2CC2)cc1.Cl | -7.3
44 | CS(=O)(=O)N1CCN(C(=O)c2cc3ccccc3oc2=O)CC1 | -0.0734
45 | COc1ccc(Cl)cc1NC(=S)NCc1ccccn1 | 9
46 | CCOC(=O)c1c(NC(=O)C2COc3ccccc3O2)sc2c1CCN(Cc1ccccc1)C2.Cl (stereo not shown) | 0.603
47 | Cc1ccc(NC(=O)COC(=O)Cc2cccs2)cc1S(=O)(=O)N1CCOCC1 | -23.5
48 | Cc1cccc(N(CC(=O)NC2CCCCC2)C(=O)c2ccc(C)s2)c1 | -24.7

Row | SMILES | hERG current change (%, negative = inhibition) at 10uM [%]
49 | Cc1c(NC(=O)CSc2ncnc3c2cnn3-c2ccccc2)c(=O)n(-c2ccccc2)n1C | -64.1
50 | CCOc1cc(/C=C2/NC(=O)N(CC(=O)OC)C2=O)ccc1O | 3.71
51 | COCCCn1c(=N)c(C(=O)NCC2CCCO2)cc2c(=O)n3ccccc3nc21 (stereo not shown) | -64.3
52 | O=C(Cn1cnc2scc(-c3cccc([N+](=O)[O-])c3)c2c1=O)NCc1ccco1 | -54
53 | Cc1ccc(S(=O)(=O)N2CCN(C(=O)C3CSC4(C)CCC(=O)N34)CC2)cc1C (stereo not shown) | -13.8
54 | COc1cccc(Nc2nc(-c3sc(N)nc3C)cs2)c1 | -18.2
55 | Cc1noc(C)c1NC(=O)NCCN1CCN(Cc2ccccc2)CC1 | 13.7
56 | CCCCCCn1c(=O)c(C(=O)Nc2nnc(C)s2)c(O)c2ccccc21 | -1.74
57 | CCc1nn2c(N3CCOCC3)cc(C)nc2c1-c1ccc(F)cc1 | 0.767
58 | Cc1cc(C(=O)Nc2nccs2)c2cc(F)ccc2n1 | 7.7
59 | O=C(CCn1c(=O)[nH]c2ccsc2c1=O)N1CCN(c2ccc([N+](=O)[O-])cc2)CC1 | -35.2
60 | O=C(CN1CCC(NC(=O)Cc2ccccc2)CC1)Nc1ccccc1Br | -29.2
61 | COc1ccccc1N1CCN(C(=O)CN2C(=O)C3CCCCC3C2=O)CC1 (stereo not shown) | 22.7
62 | COc1ccc(Nc2nc(C)c(-c3ccccc3)s2)cc1 | 14.9
63 | COc1ccccc1-c1nnc2sc(-c3ccc(N(C)C)cc3)nn12 | -11
64 | CC(=O)Nc1ccc(S(=O)(=O)NNC(=O)c2ccc(S(=O)(=O)N3CCCCC3)cc2)cc1 | 6.41
65 | O=C(Nc1ccc(Oc2ccccc2)nc1)C1CCCCN1Cc1ccc(O)cc1 (stereo not shown) | -25.2
66 | CCN(CC(=O)Nc1ccc2c(c1)OCCO2)CC(=O)Nc1ccc2c(c1)OCO2 | 28
67 | CC1CN(c2ccc([N+](=O)[O-])c3cccnc23)CC(C)N1 (stereo not shown) | -33.4
68 | Cc1oc(-c2ccccc2Cl)nc1CN1CCCN(C(=O)c2ccco2)CC1 | -65.4
69 | CCNCCNc1ccc([N+](=O)[O-])c2cccnc12 | -22.8
70 | O=C(Nc1ccccc1)c1c(O)[nH]c(=O)[nH]c1=O | 8.67
71 | COc1ccc(-c2nnc(SCc3nnc(-c4ccccc4)o3)n2C)cc1OC | -54.3
72 | Cc1cc(N2CCN(C)CC2)n2nc(-c3ccc(Cl)cc3)nc2n1 | -77.3

Row | SMILES | hERG current change (%, negative = inhibition) at 10uM [%]
73 | CS(=O)(=O)c1nc(S(=O)(=O)c2ccc(Cl)cc2)c(N2CCOCC2)s1 | 12.1
74 | OCCC1CN(Cc2cccc3nonc23)CCN1Cc1ccsc1 (stereo not shown) | -52.6
75 | Cc1cc(N2CCCCC2)n2nc(C)c(-c3ccccc3)c2n1 | 13.3
76 | Cc1ccccc1NC(=O)Cc1nnc(N)s1 | 11.3
77 | O=C(c1ccccc1)c1c[nH]c(C(=O)NCCCn2ccnc2)c1 | 5.27
78 | CC(=O)Nc1ccc(NC(=O)C(C)OC(=O)C(C)SCC(=O)Nc2ccc(F)cc2)cc1 (stereo not shown) | 12
79 | COc1cc2cc(C(c3nnnn3Cc3ccc(F)cc3)N3CCCCCC3)c(=O)[nH]c2cc1OC (stereo not shown) | -74
80 | O=C(O)C(=O)O.O=C(c1ccccc1)c1ccc(OCCCN2CCCCC2)cc1 | -66.4
81 | CCCCN(CC)CCCNC(=O)c1cn(-c2ccc(OC)cc2)c(=O)c2ccccc12 | -56.5
82 | CSc1cccc(NC(=O)CN(C)S(=O)(=O)c2ccc(C)cc2)c1 | -32.8
83 | Cn1ncc2c(Nc3cccc([N+](=O)[O-])c3)ncnc21 | 7.09
84 | CCC(C)c1ccc(NC(=S)N2CCCC2)cc1 (stereo not shown) | 1.86
85 | CC(C)CN(C(=O)COC(=O)c1ccc2c(c1)OCCO2)c1c(N)n(Cc2ccccc2)c(=O)[nH]c1=O | 5.66
86 | CC(C(=O)NC1CCCC1)N1CCN(Cc2ccccc2)CC1 (stereo not shown) | 28.6
87 | COCCCN(C)C1CCN(C(=O)Nc2ccc(F)cc2)CC1 | -28.8
88 | CCOC(=O)C1CCCN(C(=O)Cn2cnc3c2c(=O)n(C)c(=O)n3C)C1 (stereo not shown) | 20.3
89 | CC1CCCN(C(=O)COC(=O)CNC(=O)c2ccc(Br)cc2)C1 (stereo not shown) | -8.3
90 | O=C1CC(N2CCN(C(c3ccccc3)c3ccccc3)CC2)C(=O)N1 (stereo not shown) | -0.687
91 | COc1ccc(C(C(N)=O)c2ncc(C(F)(F)F)cc2Cl)cc1 (stereo not shown) | 4.78
92 | COc1ccc(NS(=O)(=O)c2cc3c(cc2C)N(C)CCO3)cc1 | -10.5
93 | O=C(CCCC1=NS(=O)(=O)c2ccccc2N1)N1CCN(c2ccccc2)CC1 | -1.79
94 | CCN1CCN(Cc2cc(OC)c3c(c2)OCO3)CC1 | 9.99
